IDE inh – cellular human IDE inhibition | P14735 | HEK cells, FAbetaB cleavage, fluorescence polarization | inhibition, % at 5.59 µM | 320,000 tested, 0.41% active;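 active = percent inhibition above the average of all tested compounds plus 3 SD, set per screening campaign, cut at about 16% in these data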;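 note: IDE supplied by intact live HEK cells; FP after avidin binding of uncleaved biotin substrate so inhibition keeps polarization high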
Target sequence (P14735 whole entry, looked up): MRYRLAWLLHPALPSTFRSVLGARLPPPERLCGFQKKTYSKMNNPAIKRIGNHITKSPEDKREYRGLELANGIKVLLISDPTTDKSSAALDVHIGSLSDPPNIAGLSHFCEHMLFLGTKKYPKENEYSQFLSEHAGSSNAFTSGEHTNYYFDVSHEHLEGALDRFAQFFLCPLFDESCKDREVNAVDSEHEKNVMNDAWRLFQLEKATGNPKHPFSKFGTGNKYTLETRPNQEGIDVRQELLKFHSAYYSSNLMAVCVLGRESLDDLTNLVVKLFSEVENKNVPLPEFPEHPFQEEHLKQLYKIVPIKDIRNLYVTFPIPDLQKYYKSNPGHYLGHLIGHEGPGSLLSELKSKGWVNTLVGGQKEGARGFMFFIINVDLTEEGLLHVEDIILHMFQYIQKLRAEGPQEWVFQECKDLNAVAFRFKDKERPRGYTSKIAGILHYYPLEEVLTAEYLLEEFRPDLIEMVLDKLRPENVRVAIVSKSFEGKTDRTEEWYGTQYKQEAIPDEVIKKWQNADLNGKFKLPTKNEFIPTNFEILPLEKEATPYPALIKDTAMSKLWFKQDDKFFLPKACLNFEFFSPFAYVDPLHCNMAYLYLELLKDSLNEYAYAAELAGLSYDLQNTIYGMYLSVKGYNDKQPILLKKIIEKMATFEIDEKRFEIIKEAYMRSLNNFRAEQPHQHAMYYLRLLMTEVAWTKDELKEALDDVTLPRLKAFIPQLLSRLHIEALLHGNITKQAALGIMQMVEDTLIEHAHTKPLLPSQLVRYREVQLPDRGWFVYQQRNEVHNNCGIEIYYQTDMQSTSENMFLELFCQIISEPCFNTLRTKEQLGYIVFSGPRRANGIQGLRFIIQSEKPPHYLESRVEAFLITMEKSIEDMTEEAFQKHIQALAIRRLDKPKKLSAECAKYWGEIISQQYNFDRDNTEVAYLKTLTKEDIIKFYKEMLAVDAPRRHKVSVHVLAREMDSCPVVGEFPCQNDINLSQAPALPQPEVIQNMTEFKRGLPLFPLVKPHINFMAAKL
Rpn11 inh – inhibitors of human proteasome Rpn11; AID 588493; inhibition, % at 20 µM; 360,000 tested, 0.59% active; human 26S proteasome, Ub4-pepOG fluorescence polarization; 20S core pre-blocked with epoxomicin; O00487;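 active = inhibition at 20 µM, scaled to each plate's controls, above about 33%, limit read from the data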
IDE cell activ – IDE (human) activation, cell-based; P14735; AID 493087; HEK cells, FAbeta-B cleavage, fluorescence polarization; 0% vehicle, 100% cell-free pure enzyme wells; 340,000 tested, 0.073% active; activation, % at 5.96 µM;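 active = activation above the mean of all tested compounds plus 3 SD, set per screening campaign, cut at about 17% in these data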
Calb FLC – C. albicans growth modulation with fluconazole; growth inhibition, % (no concentration beside the values); AID 1979; 300,000 tested, 0.57% active; C. albicans CaCi-2 (fluconazole-resistant clinical isolate) + fluconazole, Alamar Blue growth, 48 h;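 active = growth inhibition above about 58% in most replicates, limit read from the data, passing the limit was not always enough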;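 note: all wells also contain fluconazole at 8 µg/ml as a sub-toxic cotreatment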
TPT1 inh – blocks Candida albicans tRNA 2'-phosphotransferase; recombinant caTPT1, FP RNA substrate dephosphorylation; inhibition, % at 5 µM; 300,000 tested, 0.81% active;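 active = inhibition above the mean of all tested compounds plus 3 SD, set per screening campaign, cut at about 24% in these data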
Rin1-Abl PPI inh – human Rin1-Abl interaction inhibition; inhibition, % at 7.35 µM; TR-FRET Rin1/Abl binding, biochemical; AID 588664; 360,000 tested, 0.4% active; P00519+Q13671; in the data active = inhibition above about 5%, passing the limit was not always enough
Rin1-Abl confirm – confirmation of inhibitors of human Rin1-Abl interaction; inhibition, % at 7.35 µM; shares compounds with Rin1-Abl PPI inh; TR-FRET Rin1-Abl binding, purified proteins; 1,300 tested, 49% active
GFP quench-1 – counter-screen for Rin1-Abl inhibitors: GFP fluorescence quenchers | shares compounds with Rin1-Abl PPI inh | inhibitors/quenchers counterscreen | inhibition, % at 6.75 µM | 1,300 tested, 8.5% active;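 note: ABL1-eGFP fusion protein alone without its partner RIN1-SBP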
GFP quench DR – GFP fluorescence interference dose response; shares compounds with Rin1-Abl PPI inh; GFP fluorescence interference/quenching counterscreen; IC50, µM; 230 tested, under 10 active; AID 602182; call rule not given here;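 note: ABL1-eGFP fusion protein alone without its RIN1 binding partner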
GFP quench-2 – GFP quenching artifact for Rin1-Abl inhibitor hits | shares compounds with Rin1-Abl PPI inh | GFP fluorescence quenching counterscreen, biochemical | IC50, µM | 25 tested, under 10 active | AID 602397; call rule not given here
Numbers stand for hits; - = inactive; ? = inconclusive; . = no result given. This is a sample that favours compounds with a hit; in the whole collection about 2.3% have one here. Cut-off read from the data, not from the text of the source, unless noted: active = inhibition above about 6.5%; inactive = the rest.

SMILES	IDE inh	Rpn11 inh	IDE cell activ	Calb FLC	TPT1 inh	Rin1-Abl PPI inh	Rin1-Abl confirm	GFP quench-1	others
CC(=O)NC(c1ccccc1)c1cc(Cl)c2cccnc2c1O (stereo not drawn)	-	-	-	104.9	-	12.2	10.4	-
CC(=O)c1cccc(NC(=O)C(C)OC(=O)c2ccc(-n3cnnn3)cc2)c1 (stereo not drawn)	.	-	-	.	.	-	.	.
O=C(C1=C[C@@H](c2coc3ccccc3c2=O)C[C@@H](OCCCCO)O1)N1CCOCC1	-	-	-	-	-	-	.	.
O=C(Nc1c[nH]c(=O)[nH]c1=O)c1cccc([N+](=O)[O-])c1	.	-	-	-	.	-	.	.
CCOc1ccc(CCNC(=O)CN2C(=O)c3cccnc3Oc3ccc(C)cc32)cc1OCC	-	-	-	-	-	36.3	41.1	-	GFP quench DR=-
Cc1cc2nc3ccc(N(C)C)cc3nc2cc1N	-	-	-	-	-	15	-	34
CC(=O)Nc1ccc(NC(=O)C2CCN(C(=O)c3cccs3)CC2)cc1	-	-	-	-	-	47	71	-	GFP quench DR=-;GFP quench-2=-
Cc1nnc(N/N=C/c2ccccc2F)n1N	-	-	-	-	-	-	.	.
COc1ccc2c3c(cccc13)C(=O)CC2	.	-	43	-	.	12	-	-
Cc1ccc(-c2nnc(SCC(=O)Nc3nccs3)n2N)cc1	-	-	-	-	-	8.0	9.9	-
COc1ccc(-n2c(Cn3c(=O)sc4ccccc43)nnc2SCC(=O)N2CCOCC2)cc1	-	-	-	.	-	6.5	-	-
Cc1ccc(C)c(NC(=O)CSc2nc3nc(-c4cccs4)cc(C(F)(F)F)c3c(=O)[nH]2)c1	-	-	-	-	-	-	.	.
Cn1c(=O)c2c(nc(N3CCC(C(N)=O)CC3)n2CCSc2nc3ccccc3s2)n(C)c1=O	-	-	-	-	-	9.7	7.0	-
CN(C(=O)CCc1nnc(-c2ccc(-c3ccccc3)cc2)o1)C1CCOCC1	-	-	-	-	-	8.8	-	-
O=C(COC(=O)c1ccccc1Br)Nc1ccc2[nH]c(=O)[nH]c2c1	-	-	-	-	-	-	.	.
COc1ccccc1C(=O)Nc1ccnn1C1CCN(C/C=C/c2ccc(F)cc2)CC1	-	-	-	-	-	-	.	.
CCOC(=O)c1c(NC(=O)COC(=O)CC(NC(C)=O)c2ccccc2)sc(C(=O)NC)c1C (stereo not drawn)	-	-	-	.	-	-	.	.
O=C(Nc1ccccc1-c1nnc(SCc2ccccc2)o1)c1ccccc1	-	-	-	-	-	-	.	.
NC(=O)c1cccc(-c2ccnc3c2CC(C(=O)NCc2ccco2)O3)c1 (stereo not drawn)	.	-	.	.	.	-	.	.
CCN(C1CCCCC1)S(=O)(=O)c1ccc(-n2cnnn2)c(C)c1	-	-	-	-	-	13.8	-	-
CCc1ccc(C(=O)Cc2cc3cccc(OC)c3oc2=O)cc1	-	-	-	-	-	8.5	-	-
CCOc1ccc(C(=O)Nc2nnc(C(C)C)s2)cc1OCC	-	-	-	-	-	7.8	-	-
CCNc1nc(N2CCCCC2)nc(-n2nnc(C(=O)OCC)c2C)n1	-	-	-	-	-	5.8	-	-
Cc1nn(Cc2c(Cl)cccc2Cl)c(C)c1NC(=O)c1cnn2c(C(F)F)cc(-c3ccccc3)nc12	-	-	-	-	-	12.3	-	-
CC1(C(=O)NS(=O)(=O)c2cccc(OC(F)F)c2)CCN1C(=O)Cc1ccsc1 (stereo not drawn)	.	-	.	.	.	-	.	.
SMILES	IDE inh	Rpn11 inh	IDE cell activ	Calb FLC	TPT1 inh	Rin1-Abl PPI inh	Rin1-Abl confirm	GFP quench-1	others
Cc1ccccc1N/C(SCc1ccc(Cl)cc1)=C(/C#N)C(=O)NCc1ccco1	-	-	-	?	-	-	.	.
Cc1ccc(C(=O)OCC(=O)c2c[nH]c3ccccc23)cc1NC(=O)c1ccco1	-	-	-	-	-	-	.	.
CC(C)(C)c1cc(OC(=O)C2CCCC2)ccc1O	-	-	-	-	-	-	.	.
O=C(CSc1nnc(Cn2c(=O)sc3ccccc32)n1-c1ccccc1)Nc1nccs1	-	-	-	-	-	9.6	-	-
COc1ccc(NC(=O)C2CCCN(c3ncnc4onc(-c5ccc(F)cc5)c34)C2)cc1 (stereo not drawn)	-	-	-	-	-	9.2	-	-
O=C(CCCN1C(=O)/C(=C/c2cccs2)SC1=S)Nc1ccccc1O	-	-	-	-	-	-	.	.
Cn1cccc1C(=O)NNC(=O)COc1ccccc1F	-	-	-	-	-	-	.	.
Cc1cc(S(=O)(=O)N2CCN(C(=O)CCC(=O)N3CCOCC3)CC2)ccc1Br	-	-	-	-	-	16	21	-	GFP quench DR=-
CC[n+]1c(C)n(C)c2cc(S(=O)(=O)N(C)C)ccc21	-	-	-	-	-	8.9	-	-
COc1ccccc1Cc1c(-c2ccc(Cl)cc2)nc2c(C)cc(Br)cn12	.	-	.	.	.	-	.	.
Brc1cccc(-c2nc(-c3ccncc3)no2)c1	-	-	-	-	-	-	.	.
O=C1Nc2ccccc2N=C(c2ccccc2)c2ccccc21	-	-	.	-	-	5.9	-	-
C#CC[N+]1(CC#Cc2ccccc2)CCCCC1	-	-	-	-	-	-	.	.
COc1ccc(-n2cc(CNCCc3cnc[nH]3)c(-c3cccc(F)c3)n2)cc1	-	-	-	-	-	-	.	.
Cc1ccc(-n2c(=O)c3sccc3n(CC(=O)N3CCCC3)c2=O)cc1	-	-	-	-	-	5.8	-	-
CCn1ccc(C(=O)N2CCN(c3ncccn3)CC2)n1	-	-	-	-	-	7.3	6.3	-
CN(Cc1ccc(C(C)(C)C)cc1)C(=O)C1CSC2(C)CCC(=O)N12 (stereo not drawn)	-	-	-	.	.	12	-	-
O=Cc1cn(CC(O)Cn2cc(C=O)c3ccccc32)c2ccccc12	-	-	-	-	-	-	.	.
COc1cccc(-c2ncc3ccccc3c2COC(=O)c2ccc(C(F)(F)F)cc2)c1	-	-	-	.	.	-	.	.
